Only some compounds are listed: those with a hit (about 12% of all), similar ones and a draw of the others.
BAZ2B block: inhibitors of human BAZ2B bromodomain; Potency, µM (highest dose often 114 µM), inactives show top-dose activity change, negative = inhibition, actives largely listed as inhibitors; hit rate 4.4% among 360,000; Q9UIF8; AlphaScreen BAZ2B-H3K14Ac peptide displacement; note: % is set by controls: 0 for no effect and ±100 for the full control effect; nearly all actives have a fitted effect of over 60% in size
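Complex of BAZ2B and biotin-H3K14Ac (50 nM apiece) forms over 30 min at RT, then faces library compounds up to 110 uM for another 30 min; AlphaScreen beads added, 20 min dark incubation, luminescence read.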
HP1b chromo inh: inhibitors of HP1-beta chromodomain binding to methylated histone tails; AlphaScreen HP1-beta / biotin-H3K9me3 peptide binding; Potency, µM (series often up to 114 µM), for inactives: at the highest dose activity change, negative = inhibition, most hits filed as inhibitors; hit rate 0.56% among 390,000; P83916; note: nearly all actives have a fitted effect of over 70% in size
Target sequence (P83916 whole entry, looked up): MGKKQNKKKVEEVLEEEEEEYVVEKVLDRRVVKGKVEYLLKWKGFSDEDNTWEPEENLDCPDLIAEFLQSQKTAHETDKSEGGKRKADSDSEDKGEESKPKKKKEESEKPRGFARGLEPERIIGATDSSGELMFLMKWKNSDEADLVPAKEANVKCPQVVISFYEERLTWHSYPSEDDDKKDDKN
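Compound inhibition of the preformed complex between 50 nM HP1-beta and 50 nM biotinylated H3K9me3 peptide was read by AlphaScreen. Buffer was PBS pH 7.4 with 0.01% Tween-20. Incubations ran 30 min at room temperature, with 10 ug/mL donor/acceptor beads.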
JMJD2A Tudor: blocks the human JMJD2A Tudor domain | AID 504339 | AlphaScreen JMJD2A-Tudor / H3K4me3 peptide binding | Potency, µM (highest dose often 114 µM), for the others: at the highest dose activity change, negative = inhibition, usual class: inhibitors | hit rate 4.4% among 390,000 | O75164; note: % is set by controls: 0 for no effect and ±100 for the full control effect; nearly all actives have a fitted effect of over 50% in size
Sfp PPTase inh: inhibitors of Bacillus subtilis Sfp phosphopantetheinyl transferase | Q9F4F7 | Biochemical Sfp PPTase activity, qHTS | Potency, µM, for the others: largest response in the series, negative = inhibition, actives largely listed as inhibitors | hit rate 3.5% among 310,000 | AID 1490;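 note: the enzyme is Sfp with the accession as filed and its product quenches rhodamine fluorescence; 0% = enzyme reaction without inhibitor and -100% = no enzyme wells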
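Fluorescence-quenching assay: 15 nM Sfp-PPTase preincubated 15 min at room temperature with compound, then 5 uM rhodamine-CoA and 12.5 uM BHQ-2-labelled YbbR peptide added. Fluorescence (ex 525/em 598 nm) read at start and after 30 min; difference gives rate.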
PLK1 PBD inh: PLK1 (human) polo-box domain binding inhibition | Potency, µM, for inactives: max response, negative = inhibition, hits mostly inhibitors | P53350 | Plk1 PBD binding of FITC phosphopeptide, fluorescence polarization | hit rate 2.8% among 360,000; note: series mostly up to about 57 µM; % is set by controls: 0 for no effect and ±100 for the full control effect; nearly all actives have a fitted effect of over 65% in size
Target sequence (P53350 whole entry, looked up, the tested form may be a part): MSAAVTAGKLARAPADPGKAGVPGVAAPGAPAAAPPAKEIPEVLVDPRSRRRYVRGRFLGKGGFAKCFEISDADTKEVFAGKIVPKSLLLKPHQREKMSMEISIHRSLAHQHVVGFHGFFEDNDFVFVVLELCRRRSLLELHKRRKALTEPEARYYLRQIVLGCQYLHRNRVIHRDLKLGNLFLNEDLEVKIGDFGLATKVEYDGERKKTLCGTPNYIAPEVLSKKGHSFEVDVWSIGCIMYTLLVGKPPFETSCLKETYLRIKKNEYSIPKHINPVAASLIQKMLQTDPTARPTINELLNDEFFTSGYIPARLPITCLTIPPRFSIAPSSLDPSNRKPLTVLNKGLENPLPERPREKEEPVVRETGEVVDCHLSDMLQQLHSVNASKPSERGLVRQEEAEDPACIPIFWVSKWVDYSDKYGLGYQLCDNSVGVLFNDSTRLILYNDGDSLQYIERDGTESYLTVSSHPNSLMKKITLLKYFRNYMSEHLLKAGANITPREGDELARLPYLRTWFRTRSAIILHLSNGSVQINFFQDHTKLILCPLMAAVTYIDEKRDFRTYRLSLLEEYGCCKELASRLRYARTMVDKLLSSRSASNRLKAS
G9a inh: G9a (human) methyltransferase inhibition; Q96KQ7; G9a H3K9 monomethylation, AlphaScreen, 2 h; Potency, µM (highest dose often 102 µM), for the others: at the highest dose activity, negative = inhibition, actives largely listed as inhibitors; hit rate 8.8% among 350,000; AID 504332; note: % is set by controls: 0 for no effect and ±100 for the full control effect; nearly all actives have a fitted effect of over 75% in size
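Readings reflect AlphaScreen signal from monomethyl-H3K9 antibody detection. HMT at 20 nM; substrate b-H3K9 500 nM; cofactor SAM 20 uM; 2 h RT reaction; compounds tested as titrations in qHTS with 15 min preincubation.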
* marks the source's active call; other numbers are inactive results; ? = inconclusive; nt = no result given; ! = not confirmed by another sample; [ ] = another dose, or the depositor's remark. Calls come from the whole dose curve; as a rule, active = well fitted curve in the direction sought with a large enough effect; inconclusive = small, poorly fitted or top-dose-only effect, or another doubt; inactive = no such curve, though single readings can be large; an effect the other way counts as inactive or inconclusive. Potency is the fitted concentration of half-maximal effect.

SMILES	BAZ2B block	HP1b chromo inh	JMJD2A Tudor	Sfp PPTase inh	PLK1 PBD inh	G9a inh
CCCCN(C(=O)c1ccc(Br)o1)C1CCS(=O)(=O)C1 (stereo not given)	7.7%	37.7%	-4.1%	nt	-0.7%	50.1µM*
Cc1nc2cc(-c3ccccc3)nn2c(C)c1CCC(=O)NCc1ccco1	-37.5%	17.8%	-20.6%	?	-0.4%	?
CC(=O)c1cc(-c2ccccc2)[nH]c1N1CCOCC1	?	-13.3%	?	?	-14.3%	?
Oc1cccc(/C=N/Nc2cccc3cccnc23)c1	?	?	?	44.7µM*	-6.4%	35.5µM*
CCOC(=O)C(CC)Sc1nnc2[nH]c(=O)cc(C)n12 (stereo not given)	-1.4%	-1.5%	-14.9%	nt	nt	-1.1%[59 µM]
CCCNS(=O)(=O)c1ccc(-n2cnnn2)c(OC)c1	-2.7%	46.4%	-9.2%	9.5%	2.3%	3.3%
CC(C)c1ccc(C(=O)NNC(=O)c2n[nH]c(=O)c3ccccc23)cc1	7.9%	27.4%	-15.1%	nt	-4.8%	5.01µM*
CN(C)CCCn1c(SCc2c(Cl)cccc2Cl)nnc1-c1ccncc1	70.8µM*	?	20µM*	-17.3%	-13.6%	10µM*
CCOc1ccccc1NS(=O)(=O)c1ccc2c(c1)oc(=O)n2C	-13.7%	40.7%	2.7%	nt	nt	-22.9%[59 µM]
O=C(NCc1cccc(Br)c1)C1CCCCN1S(=O)(=O)c1ccc(F)cc1 (stereo not given)	10.5%	49.7%	16.2%	nt	nt	-5.9%[59 µM]
Cc1ccccc1NC(=O)Cn1cc(S(=O)(=O)N2CCCC2)c(S(=O)(=O)N2CCCC2)c1	3.7%[57.1 µM]	23.7%	-4.9%	nt	nt	-8.6%[59 µM]
CC(C)C[C@@H](CN)NC(=O)c1nc[nH]c1C(=O)N[C@@H](C)C(=O)CNC[C@H](C)NC(=O)c1nc[nH]c1C(=O)N[C@@H](CC(C)C)C(=O)O	nt	51.3%	50.1µM*	nt	?	nt
COc1ccc(OC)c(Nc2nc(-c3sc(C)nc3C)cs2)c1	31.6µM*	?	39.8µM*	?	-0.4%	50.1µM*
COc1ccc(/C=C2\Sc3ccc(C(=O)N4CCOCC4)cc3N(C)C2=O)cc1	-31.9%	-5.4%	56.2µM*	3.6%	-7.6%	-23.0%
COc1ccc(C(=O)Oc2c(Sc3ccccc3)c(C)nn2-c2ccccc2)c(OC)c1	4.7%	48.3%	3.1%	nt	nt	-38.3%[59 µM]
Cc1cc(C)nc(SCc2n[nH]c(=S)n2C)n1	11.7%	25.9%	39.8µM*	-10.2%	-6.2%	7.08µM*
CCN(CC)S(=O)(=O)c1ccc2oc(C(=O)NCc3ccccc3OC)c(C)c2c1	1.4%	37.6%	-3.1%	nt	nt	-27.7%[59 µM]
O=C(NC(NNc1ccc([N+](=O)[O-])cc1)(C(F)(F)F)C(F)(F)F)c1ccc(Cl)cc1	-38.9%	-31.7%	?	-10.5%	-26.4%	39.8µM*
CCCNS(=O)(=O)c1ccc(CCC(=O)NCc2ccco2)cc1	-5.8%	-26.2%	?	?	29.9µM*	-39.3%[12.7 µM]
Cc1cc(C)n(-c2ccc(C(=O)OC(C)C(=O)Nc3ccc(C(N)=O)cc3)cc2)n1 (stereo not given)	-0.1%	19.9%	-1.4%	nt	1.6%	79.4µM*
CCCN(C(=O)COC(=O)c1cc(CC)c(C)s1)c1c(N)n(Cc2ccccc2)c(=O)[nH]c1=O	?	-3.3%	-32.4%	nt	-8.8%	50.1µM*
Cc1ccc(C(NC(=O)N2CCOCC2)C(Cl)(Cl)Cl)cc1F (stereo not given)	-3.1%	12.1%	-17.2%	5.0%	26.7µM*	-13.3%
COc1ccc(CC(=O)OCc2csc(CC(=O)Nc3ccc(C)cc3)n2)cc1	nt	25.0%	-9.7%	nt	-5.4%	nt
CCCc1nnc(NC(=O)C2CCN(C(=O)c3ccco3)CC2)s1	-1.7%	-2.2%	-2.1%	-2.6%	0.0%	-10.8%
C/C(N)=C(/C#N)C(=O)COC(=O)c1ccc(O)cc1	-6.4%	20.8%	-5.0%	3.3%	4.2%	-0.5%
SMILES	BAZ2B block	HP1b chromo inh	JMJD2A Tudor	Sfp PPTase inh	PLK1 PBD inh	G9a inh
O=C(Nn1cnc2ccccc2c1=O)c1ccc([N+](=O)[O-])cc1	-1.5%	37.1%	-8.3%[57.1 µM]	18.9%	-7.1%	-3.5%
COc1ccc(C(=O)/C=C/c2ccc(OC)cc2OC)c(O)c1	?	-19.5%	17.8µM*	?	-10.9%	?
O=c1oc2ccccc2c2c1C1O[C@](c3ccsc3)(Cc3ccccc31)O2	8.91µM*	nt	nt	-11.9%	nt	nt
COc1ccc(CNc2nc3ccccc3n2CCN2CCCCC2)cc1	-28.8%	16.2%	-16.7%	11.2%	-1.2%	?
CCSc1nc2c(c(=O)[nH]c(=O)n2C)n1CC(O)COc1ccccc1 (stereo not given)	nt	48.5%	-13.6%	9.9%	5.4%	8.5%
CCCSc1nnc2nc3c(nn12)c1ccccc1n3C	-5.8%	13.3%	-24.8%	22.9%	-11.9%	-17.9%[59 µM]
O=C(COC(=O)CNC(=O)c1ccc(Cl)cc1Cl)NC(=O)NCc1ccccc1	1.8%	41.8%	0.0%	nt	-1.9%	56.2µM*
CC1=C(C(=O)N2CCOCC2)C(c2ccc(C)cc2)NC(=S)N1 (stereo not given)	-2.2%	31.9%	-16.0%	50.1µM*	-19.0%	39.8µM*
CCC(C)NCCOc1ccc(Br)cc1 (stereo not given)	?	?	3.55µM*	-6.1%	-7.0%	12.6µM*
COc1ccc(CN(C)C(=O)CNC(=O)Cc2cccc3ccccc23)c(OC)c1OC	-12.0%	32.1%	-13.0%	2.1%	2.8%	nt
Cc1ccc(NC(=O)C(C)OC(=O)/C=C/c2ccccc2)cc1 (stereo not given)	-13.9%	20.1%	-22.8%	7.4%	-3.5%	23.6%
O=C(Nc1ccccc1OCc1cc(=O)n2ccccc2n1)c1cccc(Br)c1	7.0%	25.5%[57 µM]	1.6%	nt	nt	-1.0%[59 µM]
Oc1[nH]c2ccccc2c1N=Nc1nncc2ccccc12	?	?	-8.8%[11.4 µM]	-25.5%	?	12.6µM*
CC(C)(C)NC(=O)C(=O)NNC(=O)c1ccco1	56.2µM*	51.2%	-17.7%	79.4µM*	1.3%	-31.2%
CCn1c(C)cc(C(=O)COC(=O)CNC(=O)c2ccco2)c1C	nt	nt	nt	nt	2.3%	nt
O=C(Cc1c(F)cccc1Cl)N1CCOCC1	-1.7%	33.8%	2.8%	19.7%	7.4%	-35.6%
CCOc1ccc(-c2nc(S(=O)(=O)c3ccccc3)c(NC)o2)cc1	0.9%	29.6%	-2.8%	12.6%	2.7%	53.1%
Cc1c(Cl)cnc(NC(=O)COC(=O)c2nn(C)c(=O)c3ccccc23)c1Cl	?	13.6%	-24.1%	-6.9%	-15.5%	44.7µM*
Cc1ccc(NC(=O)c2cc(C)n(-c3ccccc3)c2C)cc1	?	-18.1%	-29.8%	0.3%	2.5%	?
COc1cc(NC(=O)C2CC(c3c(F)cccc3Cl)=NO2)cc(OC)c1OC (stereo not given)	4.5%	4.7%	-31.1%	3.3%	-25.8%	nt
COc1cccc2c1OCC(CN1CCN(CCC(C)C)C(CCO)C1)=C2 (stereo not given)	-12.1%	29.4%	0.3%	16.7%	0.7%	-0.7%
COCCn1c(=O)c(-c2ccc(F)cc2)nc2cnc(N3CCOCC3)nc21	nt	nt	nt	34.1%	nt	5.9%[0.501 µM]
